Where “and” joins values, the source holds several entries; their conditions need not be identical. Equal entries are not always repeated. Calls of active or inactive are those of the source.
Legend:
[1] = anti-His antibody binders, primary screen, artefact control for SMM control protein annotation, biochemical, small-molecule microarray, 635 nm fluorescence (AID 1128); settings: anti-His Alexa647 antibody binding, higher = more signal;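 further: score merges feature fluorescence with signal-to-noise for each printed compound spot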
[2] = system: Human papillomavirus type 1a E7 protein (residues 1-88); assay: HPV1a E7 small-molecule binders, primary screen, biochemical, small-molecule microarray, residues 1-88, 635 nm (AID 1129); settings: small-molecule microarray binding, fluorescence 635 nm; higher = more signal
[3] = biological target: Focal adhesion kinase 1 (Homo sapiens) (UniProt Q05397); assay: small-molecule microarray binders of FAK, primary screen, biochemical, 635/667 nm fluorescence, BSA, DTT (AID 1130); settings: PTK2 binding, 635 nm fluorescence, higher = more signal;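 further: composite of spot emission at 667 nm and signal to noise over triplicate slides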
[4] = system: Fibrinogen (Alexa647-labelled); assay: fibrinogen binders on compound microarrays, profiling panel, artefact control for SMM control-protein annotation, biochemical, small-molecule microarray, 635/667 nm fluorescence (AID 1131); settings: fibrinogen-A647 binding fluorescence, higher = more signal;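 further: z-score merges 667 nm fluorescence with per-spot signal-to-noise over triplicate slides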
[5] = biological target: Follistatin (Homo sapiens) (UniProt P19883); assay: follistatin binders on small-molecule microarrays, primary screen, biochemical, small-molecule microarray, 635/667 nm fluorescence (AID 1132); settings: FST binding, 635 nm fluorescence, higher = more signal
[6] = biological target: Fibroblast growth factor 2 (Homo sapiens) (UniProt P09038); assay: FGF2 binders on small-molecule microarrays, primary screen, biochemical, small-molecule microarray, 635/667 nm fluorescence (AID 1133); settings: small-molecule microarray binding, FGF2, fluorescence 635/667; higher = more signal
[7] = mitochondrial membrane potential change in A549 cells, profiling panel, cell-based, JC-1 fluorescence, basal, 24 h, 100 nL (AID 1138); settings: higher = more signal;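 further: A549 lung adenocarcinoma cells under basal conditions with no added stimulus; test concentration not given here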
Lefty1 = Lefty1 binders on small-molecule microarrays, primary screen, biochemical, small-molecule microarray, 635/667 nm fluorescence (AID 1139); settings: small-molecule microarray binding, fluorescence 635/667; higher = more signal
[8] = system: wheat germ agglutinin (Triticum aestivum), Alexa647-labelled; assay: wheat germ agglutinin binders on compound microarrays, profiling panel, artefact control for SMM control-protein annotation, biochemical, small-molecule microarray, 635/667 nm fluorescence (AID 1140); settings: WGA-A647 binding, 635 nm fluorescence, higher = more signal;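 further: score merges 667 nm feature emission with signal to noise over triplicate slides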
[9] = biological target: Luciferin 4-monooxygenase (Photinus pyralis) (UniProt P08659); assay: firefly luciferase enzyme inhibitors, primary screen, biochemical, luminescence, purified enzyme, 2006 set (AID 1141); settings: SteadyGlo luminescence, 30 min, higher = more signal, called active from +8 up or from −8 down;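 further: cell-free assay with purified firefly luciferase at 100 ng per well in PBS; test concentration not given here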
Chain of Luciferin 4-monooxygenase (Photinus pyralis) (P08659 whole entry, looked up): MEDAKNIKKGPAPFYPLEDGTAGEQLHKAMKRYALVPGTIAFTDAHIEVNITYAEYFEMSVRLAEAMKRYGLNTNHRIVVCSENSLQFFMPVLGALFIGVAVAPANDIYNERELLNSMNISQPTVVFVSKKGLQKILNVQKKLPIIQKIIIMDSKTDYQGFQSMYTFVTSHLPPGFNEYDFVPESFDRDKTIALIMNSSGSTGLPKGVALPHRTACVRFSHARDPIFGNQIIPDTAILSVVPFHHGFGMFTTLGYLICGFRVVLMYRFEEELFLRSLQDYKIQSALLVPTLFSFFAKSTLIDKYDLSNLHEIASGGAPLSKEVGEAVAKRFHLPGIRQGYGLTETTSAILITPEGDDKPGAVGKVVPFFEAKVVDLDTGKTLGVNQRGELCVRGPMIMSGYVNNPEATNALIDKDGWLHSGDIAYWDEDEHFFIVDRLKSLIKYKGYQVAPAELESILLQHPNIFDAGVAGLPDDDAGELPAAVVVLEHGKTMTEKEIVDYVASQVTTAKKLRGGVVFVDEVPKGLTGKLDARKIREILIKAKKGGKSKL

Chain of Follistatin (Homo sapiens) (P19883 whole entry, looked up): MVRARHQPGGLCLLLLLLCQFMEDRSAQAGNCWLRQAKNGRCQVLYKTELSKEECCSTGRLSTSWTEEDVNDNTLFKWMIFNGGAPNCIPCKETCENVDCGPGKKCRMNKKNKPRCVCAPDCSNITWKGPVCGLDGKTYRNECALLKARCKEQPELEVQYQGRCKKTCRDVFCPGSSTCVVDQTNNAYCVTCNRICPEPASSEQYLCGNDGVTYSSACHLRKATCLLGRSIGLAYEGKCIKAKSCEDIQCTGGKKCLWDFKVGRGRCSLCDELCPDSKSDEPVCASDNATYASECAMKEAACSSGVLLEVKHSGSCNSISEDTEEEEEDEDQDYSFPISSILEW
Chain of Fibroblast growth factor 2 (Homo sapiens) (P09038 whole entry, looked up): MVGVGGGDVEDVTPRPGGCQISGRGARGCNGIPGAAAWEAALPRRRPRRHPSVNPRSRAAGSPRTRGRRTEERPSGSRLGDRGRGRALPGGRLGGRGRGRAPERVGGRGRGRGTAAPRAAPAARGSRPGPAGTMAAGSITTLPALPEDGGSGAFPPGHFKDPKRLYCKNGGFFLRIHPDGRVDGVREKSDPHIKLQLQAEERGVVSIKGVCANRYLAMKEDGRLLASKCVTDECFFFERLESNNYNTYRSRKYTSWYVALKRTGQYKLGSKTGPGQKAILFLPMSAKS
Chain of Focal adhesion kinase 1 (Homo sapiens) (Q05397 whole entry, looked up): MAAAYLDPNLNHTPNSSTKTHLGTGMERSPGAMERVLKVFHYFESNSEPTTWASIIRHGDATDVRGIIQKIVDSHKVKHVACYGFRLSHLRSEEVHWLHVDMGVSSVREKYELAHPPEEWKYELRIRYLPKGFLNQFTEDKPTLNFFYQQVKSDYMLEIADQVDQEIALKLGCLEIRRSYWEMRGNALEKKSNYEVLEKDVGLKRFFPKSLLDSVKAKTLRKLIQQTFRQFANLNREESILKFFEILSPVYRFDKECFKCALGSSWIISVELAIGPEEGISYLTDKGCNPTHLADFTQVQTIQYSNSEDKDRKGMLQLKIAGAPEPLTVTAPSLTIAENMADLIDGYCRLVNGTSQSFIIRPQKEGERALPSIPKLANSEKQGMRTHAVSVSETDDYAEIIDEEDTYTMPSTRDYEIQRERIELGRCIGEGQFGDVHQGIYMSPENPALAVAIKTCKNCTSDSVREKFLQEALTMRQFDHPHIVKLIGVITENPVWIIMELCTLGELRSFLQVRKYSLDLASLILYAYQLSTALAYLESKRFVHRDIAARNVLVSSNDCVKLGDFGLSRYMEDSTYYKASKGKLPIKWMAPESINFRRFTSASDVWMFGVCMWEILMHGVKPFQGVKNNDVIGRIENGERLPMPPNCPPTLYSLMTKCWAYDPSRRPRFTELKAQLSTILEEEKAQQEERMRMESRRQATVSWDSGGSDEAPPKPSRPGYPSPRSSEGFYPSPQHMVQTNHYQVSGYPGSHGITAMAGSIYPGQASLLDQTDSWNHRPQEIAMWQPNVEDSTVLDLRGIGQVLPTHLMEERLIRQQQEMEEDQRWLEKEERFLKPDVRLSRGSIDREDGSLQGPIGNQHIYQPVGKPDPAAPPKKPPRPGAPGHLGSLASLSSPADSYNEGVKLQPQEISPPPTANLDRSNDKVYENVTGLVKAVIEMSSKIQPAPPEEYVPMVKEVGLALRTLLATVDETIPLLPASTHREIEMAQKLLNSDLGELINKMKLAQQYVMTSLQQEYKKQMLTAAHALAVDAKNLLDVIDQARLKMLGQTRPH

CO[C@@H]1COC(=O)[C@H](Cc2ccccc2)NC(=O)CC=C[C@@H](C)[C@H](OC)COC(=O)[C@@H](C)NC(=O)CC=C[C@H]1C
composite z-score [1]: 0.106 and 0.0473 | composite z-score [2]: -0.184 and -0.37 | composite z-score [3]: -0.129 and 0.183 | composite z-score [4]: -0.116 and -0.231 | composite z-score [5]: 1.32 and 1.18 | composite z-score [6]: 1.58 and 1.35 | z-score [7]: 1.24 and 0.944 | composite z-score (Lefty1): 1.54 and 1.35 | composite z-score [8]: -0.714 and -0.807 | z-score [9]: -0.554 (inactive) and -1.49 (inactive)

C=C[C@H](OC)[C@@H](O)c1ccc(OCCO)cc1
composite z-score [1]: -1.34 and 2.11 | composite z-score [2]: -1.73 and -0.721 | composite z-score [3]: -0.86 and 0.0202 | composite z-score [4]: -2.46 and -1.57 | composite z-score [5]: -1.51 and -0.835 | composite z-score [6]: -1.92 and -0.492 | z-score [7]: -0.669 and 0.692 | composite z-score (Lefty1): -2.17 and -1.55 | composite z-score [8]: -2.15 and -0.827 | z-score [9]: -0.117 (inactive) and -1.75 (inactive)

CO[C@H]1COC(=O)[C@H](C)NC(=O)CC=C[C@@H](C)[C@H](OC)COC(=O)CC=C[C@@H]1C
composite z-score [1]: -0.284 | composite z-score [2]: -1.4 | composite z-score [3]: -0.348 | composite z-score [4]: -1.86 | composite z-score [5]: 1.28 | composite z-score [6]: 1.71 | z-score [7]: 0.106 | composite z-score (Lefty1): 1.62 | composite z-score [8]: -0.655 | z-score [9]: -0.885 (inactive)

COC(=O)[C@@]1(Cc2ccccc2)[C@H]2c3cc(C(=O)N(C)C)n(Cc4ccc(C)c(F)c4F)c3C[C@H]2CN1C(=O)c1ccccc1
composite z-score [1]: 1.95 and 1.06 | composite z-score [2]: 1.24 and 1.25 | composite z-score [3]: 0.73 and 1.04 | composite z-score [4]: 0.966 and 1.01 | composite z-score [5]: 0.096 and 1.26 | composite z-score [6]: -0.824 and -0.149 | z-score [7]: -1.17 and -1.14 | composite z-score (Lefty1): -0.587 and 0.642 | composite z-score [8]: 0.899 and 1.03 | z-score [9]: -1.27 (inactive) and 0.773 (inactive)

COc1ccc(COC(=O)NN=C2C[C@@H](O)[C@@H](O)[C@@H]3[C@@H]4C(=O)N(C(C)(C)C)C(=O)[C@@H]4CC[C@H]23)cc1
composite z-score [1]: 1.34 | composite z-score [2]: 0.797 | composite z-score [3]: 0.0704 | composite z-score [4]: 0.816 | composite z-score [5]: 0.126 | composite z-score [6]: 0.699 | z-score [7]: 0.453 | composite z-score (Lefty1): 0.281 | composite z-score [8]: 0.0873 | z-score [9]: -1.08 (inactive)

O=C1C[C@]2(c3ccc([N+](=O)[O-])cc3)C(=O)N(Cc3ccccc3)c3cc(CO)ccc3[C@H]2N1C1CCCCC1
composite z-score [1]: 0.0501 and 1.06 | composite z-score [2]: 0.905 and 0.134 | composite z-score [3]: 0.152 and 0.0229 | composite z-score [4]: -0.437 and -0.106 | composite z-score [5]: 0.585 and 1.41 | composite z-score [6]: 0.368 and 1.02 | z-score [7]: -0.38 and 0.277 | composite z-score (Lefty1): 0.507 and 0.482 | composite z-score [8]: -0.329 and 0.59 | z-score [9]: 0.302 (inactive) and -0.537 (inactive)

CCCCN1CC=CC23O[C@@H]4C=CCCOC(=O)C4[C@H]2C(=O)N(C(C)CO)[C@@H]3C1=O (stereo not given in full)
composite z-score [1]: 2.27 and -0.329 | composite z-score [2]: -0.461 and -0.54 | composite z-score [3]: -0.293 and -0.0655 | composite z-score [4]: -1.04 and -0.749 | composite z-score [5]: -0.546 and 0.101 | composite z-score [6]: -0.579 and -0.63 | z-score [7]: -0.224 and -0.725 | composite z-score (Lefty1): -0.222 and 0.172 | composite z-score [8]: -0.558 and -0.281 | z-score [9]: -0.0385 (inactive) and -0.213 (inactive)

C[N+](C)(C)CCCCNC(=O)[C@H]1C[C@H]2C(=O)N[C@@H](CCCC[N+](C)(C)C)C(=O)N2[C@H]1c1cccc(OCCO)c1
composite z-score [1]: 1.98 and 1.03 | composite z-score [2]: -0.166 and 0.848 | composite z-score [3]: -0.389 and -0.117 | composite z-score [4]: -0.816 and -0.179 | composite z-score [5]: 1.49 and 1.53 | composite z-score [6]: 1.93 and 1.73 | z-score [7]: -0.59 and -0.114 | composite z-score (Lefty1): 1.75 and 1.59 | composite z-score [8]: -1.07 and 1.04 | z-score [9]: 0.254 (inactive) and 0.0887 (inactive)

COC(=O)C1=C(C)N(Cc2ccccc2)C2=C(C(=O)c3ccccc3)[C@H](c3ccccc3)[C@@](O)(C(=O)OC)C(=O)N2[C@@H]1c1ccccc1
composite z-score [1]: 0.326 and -0.476 | composite z-score [2]: 0.477 and 0.778 | composite z-score [3]: 0.0825 and 1.11 | composite z-score [4]: 0.435 and -0.0657 | composite z-score [5]: 0.526 and 0.424 | composite z-score [6]: 0.442 and 0.433 | z-score [7]: 0.722 and 0.241 | composite z-score (Lefty1): 0.571 and 0.636 | composite z-score [8]: 0.419 and -0.0152 | z-score [9]: -1.49 (inactive) and -0.0191 (inactive)

COC(=O)C1=C(C)N(Cc2ccccc2)[C@]23O[C@](C(=O)OC)(C(=O)N2[C@@H]1c1ccccc1)[C@H]1C(=O)N(C)C(=O)[C@H]13
composite z-score [1]: 0.561 and 1.01 | composite z-score [2]: 1.12 and 0.878 | composite z-score [3]: -0.178 and -0.0654 | composite z-score [4]: 0.938 and 0.0407 | composite z-score [5]: 0.368 and 0.409 | composite z-score [6]: 0.219 and 0.4 | z-score [7]: -0.993 and 1.4 | composite z-score (Lefty1): 0.817 and 1.17 | composite z-score [8]: 0.638 and 0.366 | z-score [9]: -0.576 (inactive) and -1.35 (inactive)

CCOC(=O)C[C@H]1[C@H](OC(=O)c2ccccc2-c2ccccc2)[C@@H](NC(=O)Cc2ccc(OC)cc2)c2cc(OCCCO)ccc2N1C(=O)c1ccc2ccccc2n1
composite z-score [1]: 0.206 and -0.185 | composite z-score [2]: 0.24 and 0.622 | composite z-score [3]: -0.0875 and 0.194 | composite z-score [4]: 0.524 and 0.464 | composite z-score [5]: 0.392 and 0.546 | composite z-score [6]: 0.714 and 0.119 | z-score [7]: 3.49 and 0.601 | composite z-score (Lefty1): 0.0614 and 1.07 | composite z-score [8]: 0.172 and 0.238 | z-score [9]: -0.391 (inactive) and -0.85 (inactive)

C=CCN(CCCC)C(=O)C1N(C(C)(C)CO)C(=O)C2C(C(=O)O)C3C=CC21O3 (stereo not given)
composite z-score [1]: -0.767 and -0.57 | composite z-score [2]: -1.26 and -1.35 | composite z-score [3]: -0.909 and -1.23 | composite z-score [4]: -4.07 and -1.59 | composite z-score [5]: -2.17 and -2.38 | composite z-score [6]: -1.42 and -1.18 | z-score [7]: -0.628 and -0.501 | composite z-score (Lefty1): -1.93 and -1.64 | composite z-score [8]: -0.788 and -0.799 | z-score [9]: 1.12 (inactive) and 0.853 (inactive)

C=CCN(C(=O)C1N(CCCCCCO)C(=O)C2C(C(=O)O)C3C=CC21O3)C(C)(C)C (stereo not given)
composite z-score [1]: -1 and 0.0369 | composite z-score [2]: -1.24 and -0.385 | composite z-score [3]: -0.837 and -0.881 | composite z-score [4]: -4.96 and -2.32 | composite z-score [5]: -1.88 and -2.11 | composite z-score [6]: -1.42 and -1.7 | z-score [7]: 0.219 and 0.389 | composite z-score (Lefty1): -2.49 and -1.84 | composite z-score [8]: -0.75 and -0.561 | z-score [9]: -1.04 (inactive) and -0.426 (inactive)

C=CCN(Cc1ccccc1)C(=O)C1N(CCOCCO)C(=O)C2C(C(=O)O)C3C=CC21O3 (stereo not given)
composite z-score [1]: -1.85 and -0.223 | composite z-score [2]: -0.804 and -0.812 | composite z-score [3]: -1.29 and -0.708 | composite z-score [4]: -1.23 and -1.34 | composite z-score [5]: -3.29 and -1.2 | composite z-score [6]: -2.01 and -1.98 | z-score [7]: 1.2 and -0.743 | composite z-score (Lefty1): -2.56 and -2.05 | composite z-score [8]: -0.94 and -1.25 | z-score [9]: -0.582 (inactive) and 1.28 (inactive)

C=C[C@@H](OC)[C@H](O)c1ccc(OCCO)cc1
composite z-score [1]: 3.17 and -0.401 | composite z-score [2]: -0.875 and -0.95 | composite z-score [3]: 0.005 and -0.754 | composite z-score [4]: -1.95 and -1.4 | composite z-score [5]: -0.286 and -0.426 | composite z-score [6]: -0.333 and -0.692 | z-score [7]: 0.27 and -0.142 | composite z-score (Lefty1): -0.545 and -0.201 | composite z-score [8]: 1.26 and -0.543 | z-score [9]: -3.43 (inactive) and -3.1 (inactive)

— PubChem BioAssay
